# Shown are actives, neighbours in structure and some others; about 11% of the full set was active somewhere.
# ALDH1A1 inh – ALDH1A1 (human) enzyme inhibition | hit rate 7.3% among 220,000 | P00352 | AID 1030 | Purified ALDH1A1, NADH fluorescence, propionaldehyde substrate | Potency, µM (highest dose often 75.3 µM), for the others: top-dose activity, negative = inhibition, actives largely listed as inhibitors;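 also: potency is read from the fitted curve at half-maximal effect; plate controls were no enzyme wells and a reference inhibitor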
# IMPase Li inh – IMPase inhibition in cells with lithium potentiation; CHO-M1 cells, IP1 TR-FRET (IP-One), carbachol + lithium; Potency, µM (series often up to 59.4 µM), inactives show at the highest dose activity, negative = IMPase inhibition, most hits filed as inhibitors; hit rate 0.35% among 210,000; AID 1457; active = well fitted inhibition curve with a large enough effect; inconclusive = small, poorly fitted or top-dose-only effect; inactive = no such curve, though single readings can be large or run the other way;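 also: IP1 builds up when IMPase is blocked and the TR-FRET signal falls; potency is read from the fitted curve at half-maximal effect; plate controls were basal vehicle for no effect and high inhibitor control for full effect; nearly all actives have a fitted effect of over 50% in size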
#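 CHO cells stably expressing M1 receptor (2000/well, cultured 16–30 h) treated 30 min at 37C with compound plus low lithium. Cytosolic IP1 by TR-FRET (665/620 ratio and 620 channel) after 10 min lysis; AC50 by Hill fit.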
# IMPase inh – membrane-permeable compound that blocks inositol monophosphatase. CHO-M1 cells, IP1 accumulation, HTRF TR-FRET ratio. inhibition (IP1 accumulation), % at 46.1 µM. 120,000 tested, under 10 active; active = well fitted curve in the direction sought with a large enough effect in the signal ratio, not every such curve was filed as active; inconclusive = small, poorly fitted or top-dose-only effect, or a change in a side signal; inactive = no such curve, though single readings can be large or run the other way; the % refers to the signal ratio;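 also: cells stimulated with carbachol in lithium chloride buffer; plate controls were DMSO basal wells for no effect and reference inhibitor wells for full effect; higher means more IMPase inhibition seen as more IP1 and lower FRET ratio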
# Target sequence (P97697 whole entry, looked up): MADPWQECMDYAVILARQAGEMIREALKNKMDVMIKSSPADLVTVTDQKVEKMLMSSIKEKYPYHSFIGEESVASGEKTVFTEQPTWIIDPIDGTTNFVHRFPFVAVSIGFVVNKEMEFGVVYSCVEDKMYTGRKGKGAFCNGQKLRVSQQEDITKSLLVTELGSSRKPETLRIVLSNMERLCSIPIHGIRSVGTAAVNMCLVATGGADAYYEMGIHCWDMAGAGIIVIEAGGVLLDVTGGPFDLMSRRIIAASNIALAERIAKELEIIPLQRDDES
#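 Cellular IMPase inhibition is scored as a rise in cytosolic IP1, detected by competitive TR-FRET between d2-labelled IP1 and a europium anti-IP1 antibody. M1-expressing CHO cells were stimulated with carbachol for 30 min at 37C, with lithium (50 mM LiCl) present in the buffer.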
# PNC inhibitor – blocks assembly of the perinucleolar compartment; activity change (PNC), negative = inhibition, % at 10 µM; PC3M PTB-GFP, PNC prevalence imaging, 16 h; active compounds read low; hit rate 3.1% among 140,000;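 active = readout at or below -70, meaning at least 70% loss of cells showing the perinucleolar compartment, a nuclear body marking cancer cells; inconclusive = readout between -30 and a set limit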;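 also: plate controls were DMSO wells for no effect and camptothecin positive control wells for full effect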
#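 Read-out is percentage of cells bearing a perinucleolar compartment, from automated 20x imaging of fixed, Hoechst-stained PC3M PTB-GFP cells. Cells were seeded 4 h, then exposed 16 h to compound (23 nl of library stock) in duplicate plates.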
# HPGD inh – blocks human HPGD enzyme activity; P15428; purified HPGD, NADH fluorescence kinetic, PGE2 substrate; Potency, µM, for the others: at the top dose activity change, negative = inhibition, usual class: inhibitors; hit rate 4.3% among 150,000; also: potency is read from the fitted curve at half-maximal effect
# Target sequence (P15428 whole entry, looked up): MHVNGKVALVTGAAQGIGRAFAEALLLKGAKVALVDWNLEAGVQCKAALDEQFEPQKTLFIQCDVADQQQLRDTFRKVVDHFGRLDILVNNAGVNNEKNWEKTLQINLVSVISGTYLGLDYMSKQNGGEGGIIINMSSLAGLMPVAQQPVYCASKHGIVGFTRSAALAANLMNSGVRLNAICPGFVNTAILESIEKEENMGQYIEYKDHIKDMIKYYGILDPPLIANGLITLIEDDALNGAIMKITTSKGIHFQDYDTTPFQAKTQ
#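 20 nM HPGD preincubated 15 min at room temperature with compound in 50 mM Tris-HCl pH 8, 0.01% Tween 20. Started with 1 mM NAD+ and 30 uM prostaglandin E2; NADH fluorescence (360/450 nm) read 5 times over 30-s intervals, last minus first.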
# Active calls of the source: *; u = inconclusive; x = no result shown; [ ] = another dose, or the depositor's remark. Unless noted, calls follow the shape of the dose curve; as a rule, active = well fitted inhibition curve with a large enough effect (not every such curve was filed as active); inconclusive = small, poorly fitted or top-dose-only effect, or another doubt; inactive = no such curve, though single readings can be large or run the other way. Unless noted, % is scaled to controls: 0 for no effect and ±100 for the full control effect.
SMILES,ALDH1A1 inh,IMPase Li inh,IMPase inh,PNC inhibitor,HPGD inh
COC(=O)c1ccc(C(NC(=O)OCc2ccccc2)/C(F)=C/[C@@H](C)C(=O)NCc2ccc(OC)c(OC)c2)cc1 (some centres not stated),u,9%,x,-119*,-11%
CCc1cc2c3c(c(=O)oc2cc1OC)CCCC3,u,35%[38.3 µM],7,27,u
O=C(COC(=O)CSc1ccc2ccccc2c1Br)NC1CC1,-5%,10µM*,x,x,x
O=C(N/N=C/c1ccc(O)cc1)c1[nH]c2ccc(Br)cc2c1-c1ccccc1,u,3%,x,-5,-17%
CC(C)Oc1cccc(C(=O)NC(=S)Nc2ccccc2)c1,10µM*,-2%,x,-101*,-20%
Cc1ccc(N=Nc2c(N)[nH]n3c(=O)cc(-c4ccccc4)nc23)cc1,12%,-2%[38.3 µM],8,-30,-22%
Cn1c(Cc2csc(N)n2)nnc1SCC(=O)NCc1ccccc1,28µM*,12%[38.3 µM],-6,-92*,-10%
O=[N+]([O-])c1ccccc1S(=O)(=O)N1CCN(Cc2cc3c(cc2O)OCO3)CC1,1.9µM*,15%,x,x,x
COc1cccc(C2C(C(=O)Nc3ccccc3OC)=C(C)Nc3nc(-c4ccco4)nn32)c1 (configuration not stated),x,x,18,x,x
CCNc1ncc2nc(CCc3ccccc3)c(=O)n(C3CC3)c2n1,u,2%,x,x,x
CCOc1cc(S(=O)(=O)NCc2ccccn2)c(C)cc1C,-15%,16%[38.3 µM],-4,u,-5%
COc1ccc(N=C2NC(=O)/C(=C/c3ccc(O)c(OC)c3)S2)cc1,9%,-3%,x,38,u
Cc1cccc(-n2c(C)cc(/C=C3\C(=N)N4N=C(CC(C)C)SC4=NC3=O)c2C)c1,u,0%,x,34,u
O=C(CSc1nnnn1C1CCCC1)Nc1ccc2c(c1)OCO2,11µM*,-2%[38.3 µM],-3,u,-1%
CN1CCN(C(CNS(=O)(=O)c2ccc(F)cc2)c2cccnc2)CC1 (configuration not stated),-1%,2%,-12,-100*,-10%
Cc1ccc(O)c(C(=O)c2cnc3c(c2)c(C)nn3-c2ccccc2)c1,-3%,4%,x,u,u
O=C(Nc1ccc(N2CCCC2)c(Cl)c1)c1ccccc1[N+](=O)[O-],u,2%,3,28,-24%
Cc1cc(OCc2cc3c(cc2Cl)OCO3)c2c(C)cc(=O)oc2c1,0.18µM*,x,5,u,x
CCCN=Cc1ccc(O)cc1,8.9µM*,3%,x,x,x
CC1(C)OC[C@@H]2O[C@H](n3cnc4c(N)nc(Cl)nc43)[C@@H](OS(C)(=O)=O)[C@@H]2O1,-9%[13.5 µM],-6%,x,x,-2%
COc1ccccc1CNC(=O)C(C)NS(=O)(=O)c1ccc(Br)cc1 (configuration not stated),28µM*,15%,-2,11,-5%
Cc1cccc(Oc2cc([N+](=O)[O-])cc3c2C(=O)Nc2ccccc2O3)c1,0%,2%,x,-83*,-11%
Cc1ccccc1NC(=O)Nc1cccs1,u,13%[38.3 µM],2,u,-17%
O=C1[C@@H]2[C@@H](C(=O)N1c1ccc(OCc3ccccc3)cc1)[C@@H]1c3ccccc3[C@@H]2[n+]2ccccc21,-10%[13.5 µM],19%,x,x,-4%
COCCn1nnnc1SCC(=O)NCc1ccc2c(c1)OCO2,4%,0%,x,x,x
SMILES,ALDH1A1 inh,IMPase Li inh,IMPase inh,PNC inhibitor,HPGD inh
COC(=O)c1ccccc1NC(=O)CN1CCN(C23CC4CC(CC(C4)C2)C3)CC1,-3%,45%[38.3 µM],5,-1,-13%
COc1ccc(CN(CC2CCCO2)C(=O)c2cc3sccc3n2C)c(OC)c1 (configuration not stated),11µM*,30%,x,x,x
Cc1ccc(C2CC(=O)Oc3cc(C)c(Cl)c(C)c32)cc1 (configuration not stated),-13%,16%,x,x,-16%
COCCN(CCOC)c1cc(C)c(C#N)c2nc3ccccc3n12,u,-3%[38.3 µM],-3,-95*,u
Cc1ccc(OCCSc2nc(N)cc(N)n2)cc1,-6%,6%,x,x,x
CCOC(=O)N1CCc2c(sc(NC(=O)c3ccc(S(=O)(=O)N4CCCC4)cc3)c2C#N)C1,u,13%,2,u,-21%
COCCCN=C1NN=C(c2cc(C)n(-c3ccccc3)c2C)CS1,8.9µM*,-1%,x,u,-16%
CC(C)(C#CC(O)(c1ccccc1)c1ccccc1)N1CCCC1,10%,32%,x,x,x
COc1ccc(OC)c(NS(=O)(=O)c2ccc(N3CCCC3=O)cc2)c1,-13%,3%[38.3 µM],7,-83*,-13%
COc1ccc(Cc2n[nH]c(=S)n(N)c2=O)cc1,u,-6%,x,x,x
Cn1c(=O)c2c(n3cnnc13)-c1ccccc1CC21CCCC1,11µM*,-5%,0,9,-11%
O=C(CNc1cc(S(=O)(=O)N2CCOCC2)ccc1N1CCCC1)N1CCc2ccccc21,25µM*,11%,x,x,x
COc1ccc(C2=CC(c3ccc(OC)c(OC)c3)NC(=S)N2)cc1 (configuration not stated),u,-16%[38.3 µM],u,u,u
CCOC(=O)N1CCN(S(=O)(=O)c2ccc(Br)s2)CC1,1%,-2%[38.3 µM],-3,-90*,-1%
OC[C@@H]1[C@@H](c2ccc(F)cc2)C(c2ccc(F)cc2)=NN1c1ccccc1,u,-1%,x,x,u
CC(=O)/C=C/n1c(=S)oc2ccccc21,7.9µM*,3%,x,u,-21%
CCOCCCNC(=O)C(c1ccccc1)N(Cc1ccc2c(c1)OCO2)C(=O)c1ccccc1O (configuration not stated),10µM*,5%,x,x,x
CCNC(=S)Nc1ccc(N(c2ccccc2)C(C)C)cc1,u,10%[38.3 µM],10,u,-29%
Oc1c(CN2CCN(c3ccccc3)CC2)cc(Br)c2cccnc12,2%[13.5 µM],-3%,x,x,-8%
COc1ccc(NS(=O)(=O)c2cccc(-c3n[nH]c(=S)n3Cc3ccccc3)c2)cc1,0.45µM*,-4%,x,x,x
Cc1cccc(NC(=O)NNC(=O)c2sccc2-n2cccc2)c1,u,5%,x,x,x
COc1cc(OC)nc(NC(=O)CN2CCN(c3ccc(F)cc3)CC2)n1,2%,12%[38.3 µM],0,-24,-9%
O=C(Nc1ccc(Cl)cc1)C1CCC(=O)N1Cc1ccccc1Cl (configuration not stated),7%,5%[38.3 µM],0,-90*,-12%
Cc1c(Cl)sn(-c2ccc(Cl)cc2)c1=O,1.8µM*,20%,x,x,x
O=C(O)c1nnsc1COCc1ccccc1,-10%[13.5 µM],0%,x,x,-12%

# Assay outcomes deposited in PubChem by National Center for Advancing Translational Sciences (NCATS).
